According to ChEMBL document CHEMBL1201862, “PubChem BioAssay data set” (2004):
Hit rate of the full screen: of about 44,000 sequences, about 5,100 (12%) were called active. This is one part of a sample in which actives are shown more often than they occur. Cut-off read from the data, not from the text of the source: active = GI50 up to about 1.1 µM and inactive = higher. Entries with a potency or affinity are not part of this list.

Each substance was assayed on MCF7.
“[Bis(aminomethyl)dimethylsilane]tetrachloroplatinum(IV), CHEMBL2146190” gave a GI50 of 2970 nM.
SENNOSIDES, CHEMBL2108559 showed a GI50 of 183 nM.
For “[Bis(aminomethyl)tetramethylenesilane]tetrachloropaltinum(IV), CHEMBL2146189”, the GI50 was 1640 nM.
“[Bis(aminomethyl)pentamethylenesilane]dichloropaltinum(II), CHEMBL2146202” gave a GI50 of 249 nM.
CISPLATIN, CHEMBL11359 showed a GI50 of 3010 nM.
“[Bis(aminomethyl)tetramethylenesilane]dichloropaltinum(II), CHEMBL2146205” showed a GI50 of 2220 nM.
“[Bis(aminomethyl)pentamethylenesilane]tetrachloropaltinum(IV), CHEMBL2146204” showed a GI50 of 290 nM.
